# Bioassay records deposited in PubChem BioAssay by several laboratories.
# BCLXL inh – Bcl-xL (human) inhibition | Q07817 | GST-Bcl-xL / FITC-Bim BH3 peptide fluorescence polarization | inhibition, % at 10.9 µM | 320,000 compounds, 0.7% hits | AID 2129;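 active = inhibition above the mean of all tested compounds plus 3 SD, cutoff set per campaign, cut at about 30% in these data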;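 also: 0% = DMSO wells and 100% = unlabeled Bim-BH3 peptide competitor; inhibitors lower millipolarization by displacing the labeled peptide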
# Target sequence (Q07817 whole entry, looked up): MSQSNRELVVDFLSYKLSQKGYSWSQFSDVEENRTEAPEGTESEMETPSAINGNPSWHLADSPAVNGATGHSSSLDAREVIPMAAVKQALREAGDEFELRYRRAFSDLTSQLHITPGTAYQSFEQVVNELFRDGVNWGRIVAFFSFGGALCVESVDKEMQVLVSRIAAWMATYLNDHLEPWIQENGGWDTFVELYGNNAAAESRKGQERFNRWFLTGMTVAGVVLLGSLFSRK
# MCL1 BIM primary – inhibitors of human MCL1 binding to BIM-BH3 peptide; 320,000 compounds, 0.68% hits; GST-MCL1 / FITC-Bim-BH3 fluorescence polarization; AID 2057; Q07820; inhibition, % at 10.9 µM;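 active = inhibition above the mean inhibition of all tested compounds plus 3 SD, set per campaign, cut at about 40% in these data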;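 also: 0% = DMSO wells and 100% = unlabeled Bim-BH3 peptide control; higher means more loss of mP so more displacement of Bim peptide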
# Target sequence (Q07820 whole entry, looked up): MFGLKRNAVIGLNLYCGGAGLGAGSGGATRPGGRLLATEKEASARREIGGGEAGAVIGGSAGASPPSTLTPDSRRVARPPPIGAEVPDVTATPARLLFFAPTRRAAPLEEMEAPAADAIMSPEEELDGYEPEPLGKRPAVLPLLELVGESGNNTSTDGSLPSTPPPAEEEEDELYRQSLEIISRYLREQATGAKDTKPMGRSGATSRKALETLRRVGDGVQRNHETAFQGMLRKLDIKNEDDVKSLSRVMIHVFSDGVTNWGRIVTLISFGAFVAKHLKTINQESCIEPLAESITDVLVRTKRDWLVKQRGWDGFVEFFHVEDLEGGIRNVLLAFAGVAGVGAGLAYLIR
# MEX-5 binding – C. elegans MEX-5 TCR-2 RNA binding activity | Q9XUB2 | MEX-5/FITC-TCR2 RNA binding, fluorescence polarization; active compounds read low | activity score (negative = inhibition of binding), % at 10 µM | 300,000 compounds, 0.38% hits | AID 1832;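 active = inhibition past about -25% in most replicates, and total fluorescence under double the plate's negative control median, limit read from the data; inconclusive = replicates evenly split on the limit, or fluorescence at least double controls; inactive = too little inhibition in most replicates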;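 also: 0% = DMSO and -100% = 5 µM competing unlabeled TCR2 RNA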
# EBV gp42 block – inhibitors of Epstein-Barr virus glycoprotein 42; Q1HVG2; inhibition, % (tested at 21.74 µM); 220,000 compounds, 0.42% hits; Fluorescence polarization binding assay, mP read-out; in the data active = inhibition above about 50%
# GLD-1 TGE inh – GLD-1-TGE RNA interaction inhibition (C. elegans); Q17339; purified GLD-1 + fluorescein TGE RNA, fluorescence polarization; inhibition, % at 5.96 µM; 320,000 compounds, 0.44% hits;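 active = percent inhibition above a per-plate cutoff, the plate mean of test compounds plus 3 SD, cut at about 30% in these data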;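 also: 0% = DMSO wells with GLD-1 and probe and 100% = wells lacking GLD-1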
# eLon inh – E. coli protease La inhibition; 360,000 compounds, 0.42% hits; P0A9M0; AID 602123; inhibition, % at 7.94 µM; purified E. coli Lon protease, fluorescence polarization; in the data active = inhibition above about 13%, passing the limit was not always enough;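 also: 0% = enzyme with probe and DMSO and 100% = no enzyme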
# Bcl-xL conf – counter-screen for MCL1 inhibitors: confirmation of human Bcl-xL inhibitors. shares compounds with MCL1 BIM primary. GST-Bcl-xL / FITC-Bim BH3 peptide FP binding. inhibition, % at 10.9 µM. 1,700 compounds, 54% hits;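 active = inhibition above a cutoff equal to the mean inhibition of all tested compounds plus 3 SD, cut at about 30% in these data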;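 also: 0% = DMSO wells and 100% = unlabeled Bim BH3 control peptide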
# MCL1 inh confirm – confirmation of human MCL1 and BIM-BH3 interaction inhibitors; shares compounds with MCL1 BIM primary; GST-MCL1 / FITC-Bim-BH3 fluorescence polarization; inhibition, % at 10.9 µM; 1,700 compounds, 61% hits; AID 2168;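 active = inhibition above the average of all tested compounds plus 3 SD, cut at about 40% in these data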;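 also: 0% = DMSO wells and 100% = unlabeled Bim-BH3 control peptide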
# Numbers without * were called inactive; ? = inconclusive; . = no result given; + = active, no number. Shown are actives, neighbours in structure and some others; about 1.5% of the full set was active somewhere.
SMILES,BCLXL inh,MCL1 BIM primary,MEX-5 binding,EBV gp42 block,GLD-1 TGE inh,eLon inh,Bcl-xL conf,MCL1 inh confirm
Cc1cc(C)c2cc3c(ccn3C3OC[C@H](O)[C@H](O)[C@H]3O)cc2n1 (stereo not given in full),88*,100*,-13,94*,5,14,72*,86*
CC1(c2ccc3noc(-c4ccc(F)cc4)c3c2)OCCO1,74*,83*,-7,86*,89*,8,78*,111*
CC(=O)c1sc2nc(-c3cccs3)cc(C(F)(F)F)c2c1N,63*,68*,-30*,-95,-4,-21,74*,83*
CCOCCCn1c(=N)c(C(=O)NCc2ccc3c(c2)OCO3)cc2c(=O)n3ccccc3nc21,.,.,-11,11,.,.,.,.
O=C(NCc1ccc2[nH]c3c(c2c1)CCCC3)N1CCOCC1,64*,66*,-14,31,40*,.,53*,72*
CCCCCC#CCC#CCC#CCC#CCCCC(=O)O,25,96*,-22,37,11,.,15,86*
Cc1ccc(S(=O)(=O)CCC(=O)OCC(=O)Nc2cc(C)on2)cc1,+,+,1,-6,183*,-4,9,-1
O=S(=O)(Nc1nc2ccccc2nc1-[n+]1cccc(N=C([O-])c2ccccc2Cl)c1)c1ccccc1,71*,84*,-9,74*,13,.,60*,90*
Cc1ccc(S(=O)(=O)NCc2ccc3[nH]c(C)cc3c2)cc1,-2,0,-1,8,0,5,.,.
Cc1c(NS(=O)(=O)c2cc(C(=O)NCCN(C)C)ccc2Cl)c(=O)n(-c2ccccc2)n1C,17,75*,2,.,-7,-7,7,11
O=S(=O)(c1cccs1)N1CN(Cc2ccco2)c2nc3ccccc3nc21,156*,172*,-6,12,140*,10,25,24
CN1CCc2cccc3c2[C@@H]1Cc1ccc(O)c(O)c1-3,49*,71*,.,0,11,3,13,29
CCS(=O)(=O)c1nc(S(=O)(=O)c2ccc(C)cc2)c(N2CC(C)CC(C)C2)s1 (stereo not given),-1,2,1,.,-3,6,.,.
O=C(c1ccccc1)c1ccc2c(c1)OCCOCCOCCO2,0,-4,-2,4,4,-5,.,.
NC1=NC(=O)/C(=C\c2ccco2)S1,55*,84*,-17,6,12,-9,44*,64*
Clc1cccc2sc(N3CCCCC3)nc12,69*,58*,-2,-2,19,0,2,6
O=c1oc2c3c4c(cc2c(C(F)(F)F)c1CCN1CCOCC1)CCCN4CCC3,107*,122*,?,139*,65*,-12,107*,116*
Nc1c(C(=O)NC2CC2)sc2nc3c(c(-c4ccco4)c12)CC/C3=C/c1ccco1,73*,115*,.,104*,85*,25,64*,96*
O=C(O/N=C1\CCS(=O)(=O)c2sccc21)C1CC1,7,5,0,3,-3,11,.,.
CCN(CC)S(=O)(=O)c1ccc(NC(=O)C2COc3ccccc3O2)cc1 (stereo not given),-1,2,3,-14,8,3,.,.
N#Cc1c(N2CCCC(O)C2)nc(N)c2c(N)nc3c(c12)CC(=O)N3C12CC3CC(CC(C3)C1)C2 (stereo not given),28,54*,.,-21,12,35*,18,22
COc1ccccc1NC(=O)c1nnn(Cc2ccccc2)c1NC(=O)C(F)(F)F,2,7,1,-11,4,10,.,.
CCCCCCCCCCCC1=C(O)C(=O)C=C(O)C1=O,8,52*,-1,.,4,4,46*,76*
C/C(=C\C(=O)c1ccccc1)Nc1ccc(O)cc1,16,18,-2,-8,20,12,.,.
Cc1cc(C(=O)CSc2nc3ccccc3[nH]2)c(C)n1Cc1ccco1,1,-4,-1,-3,5,-5,.,.
SMILES,BCLXL inh,MCL1 BIM primary,MEX-5 binding,EBV gp42 block,GLD-1 TGE inh,eLon inh,Bcl-xL conf,MCL1 inh confirm
COc1ccc(S(=O)(=O)c2c(N)n(Cc3ccco3)c3nc4ccccc4nc23)cc1,101*,105*,-2,50*,117*,-31,22,31
Oc1ccc(/C=N/n2c(COc3ccccc3)n[nH]c2=S)cc1O,11,44*,-11,.,-10,-5,20,31
O=C(Nc1c(Cl)cc(Cl)cc1C(=O)NCCN1CCOCC1)c1cccc([N+](=O)[O-])c1,8,6,2,9,2,-5,.,.
O=C(CSc1ccc(-c2ccco2)nn1)c1ccccc1,22,42*,1,-7,3,4,21,24
CCOc1ccc(NCC(=O)N/N=C/C=C/c2ccccc2)cc1,1,-2,0,9,6,-9,.,.
CCC1C(=O)Nc2ccccc2N1C(=O)c1ccc(Cl)nc1 (stereo not given),4,0,-1,-13,-2,-9,.,.
Cc1nc2ccccc2nc1N1CCCCC1,.,.,.,-3,.,8,.,.
Nc1ncnc2oc(-c3ccco3)c(-c3ccco3)c12,36*,95*,-18,45,8,10,40*,93*
CC(=O)c1cccc(N(CC(=O)Nc2ccc(F)cc2F)S(C)(=O)=O)c1,2,-2,-2,-12,2,7,.,.
COc1cc2[nH]c(=S)nc(NCc3cccc(Cl)c3)c2cc1OC,11,7,-2,.,-4,-16,.,.
Cc1ccc(C(=O)N/C(=C\c2ccc(-c3ccccc3[N+](=O)[O-])o2)C(=O)NCCCN(C)C)cc1,76*,80*,-27*,.,51*,18,19,9
O=c1c2c(ncn2C2CCCC2)n(Cc2ccccc2)c(=O)n1CCOc1ccc(Br)cc1,-2,53*,3,-37,-3,-8,17,18
COc1ccccc1CNC(=O)/C=C/c1ccc(Br)o1,2,42*,2,15,2,6,1,15
Cc1ccc2[nH]c3c(c2c1)CCN(C)C3,0,-3,-1,.,6,-18,.,.
COCCCNC(=O)Nc1ccc2c(c1)N(C)C(=O)CS2,-2,1,-9,-18,9,0,.,.
Cc1ccc2c(CN3CCN(Cc4ccccc4)CC3)cc(=O)oc2c1,-2,-9,3,.,3,-1,.,.
O=C(COc1ccc(Br)cc1Cl)c1ccc[nH]1,0,1,-2,-12,6,9,.,.
Cc1ccc(NC(=S)Nc2ccc3nc(-c4ccccn4)c(-c4ccccn4)nc3c2)cc1C,122*,151*,.,35,103*,120*,61*,62*
Cc1ccccc1NC(=O)CSc1ccsc1[N+](=O)[O-],18,67*,-1,70*,4,-1,32*,90*
